Among the test systems are DU-145 prostate; K-562 leukemia; MALME-3M melanoma; MDA-MB-231 breast; RXF 393 renal; SF-268 CNS; SF-295 CNS; SF-539 CNS; UACC-257 melanoma; M14 melanoma; HCT-15 colon; HT29 colon; SNB-75 CNS; SNB-19 CNS; U251 CNS; PC-3 prostate; SK-MEL-5 melanoma; UACC-62 melanoma; LOX IMVI melanoma; SK-MEL-28 melanoma.
Holding throughout (assay): NCI-60 one-dose screen, 48 h (100 = growth as untreated, 0 = no growth, -100 = all killed)
Holding throughout (conditions): 10 µM unless noted

SMILES strings stand for the structures. Compounds without any hit were thinned out: in the full panel of roughly 83,000, 20% have a hit.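 Percent growth is the endpoint: 0 to 100 indicates growth inhibition (40 means 60% inhibition), 0 means no net growth, and negative values indicate cell death.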 Unmarked numbers belong to inactive results. The source made the active and inactive calls. The calls were made as follows: active = growth percent below 10; inactive = the rest.

Results on 8 compounds are retold here after PubChem BioAssay (NCI).

On to `NC1=Nc2cc(OCCCCN3Cc4ccccc4C3)c(OCC3CC3)cc2C12CCCC2`, for which the growth with DU-145 prostate is 65%; in the assay on K-562 leukemia, 2.5% (active); in the assay on MALME-3M melanoma it was -88.5% (active); in the assay on MDA-MB-231 breast it was 19.3%; with RXF 393 renal, 30.2%; with SF-268 CNS, 56.1%. For the same compound, the growth is 61.7% with SF-295 CNS; -8.18% (active) in the assay with SF-539 CNS; -83.2% (active) in the assay on UACC-257 melanoma; -89.7% (active) with M14 melanoma; 3.13% (active) with HCT-15 colon; 2.03% (active) in the assay on HT29 colon. The growth with SNB-75 CNS is 71.5%; in the assay on SNB-19 CNS, 76.9%; with U251 CNS, 24.2%; with PC-3 prostate, 44.1%; in the assay on SK-MEL-5 melanoma, -91.5% (active); with UACC-62 melanoma, 50.5%. The growth is -80.7% (active) in the assay on LOX IMVI melanoma and -81.4% (active) with SK-MEL-28 melanoma.
As for `CC1(C)OB(O)c2cc(-c3nc4ccc5[nH]ncc5c4c4c3CCCC4)ccc21`, the growth with DU-145 prostate was 54.8%; with K-562 leukemia, 44.5%; in the assay on MALME-3M melanoma, 60.5%; in the assay with MDA-MB-231 breast, 47.9%; in the assay with RXF 393 renal it was 35.3%; with SF-268 CNS, 57.4%. Besides, the growth with SF-295 CNS is 63.1%; in the assay on SF-539 CNS it was 73.6%; with UACC-257 melanoma, 77.5%; with M14 melanoma it was 52%; in the assay on HCT-15 colon it was 38.2%; with HT29 colon, 56.3%. In addition, the growth in the assay on SNB-75 CNS is 75%; in the assay on SNB-19 CNS, 90.6%; in the assay with U251 CNS it was 61.8%; in the assay with PC-3 prostate it was 41.3%; in the assay on SK-MEL-5 melanoma it was -67.9% (active); with UACC-62 melanoma it was 37.7%. Besides, the growth in the assay with LOX IMVI melanoma was 42%; with SK-MEL-28 melanoma, 87.4%.
Regarding `Cc1ccc2c(-n3nc(C#N)c(C#N)c3N)cc(=O)[nH]c2c1`, the growth in the assay with DU-145 prostate was 94%; in the assay with K-562 leukemia, 76%; in the assay with MALME-3M melanoma, 78.2%; in the assay on MDA-MB-231 breast, 85.5%; with RXF 393 renal, 100%; in the assay on SF-268 CNS it was 94.4%. In addition, the growth with SF-295 CNS was 94%; with SF-539 CNS it was 89.8%; with UACC-257 melanoma, 87.9%; in the assay with M14 melanoma, 84.9%; in the assay with HCT-15 colon, 87.9%; in the assay on HT29 colon, 93.7%. Further, the growth was 110% in the assay on SNB-75 CNS; 88.6% in the assay on SNB-19 CNS; 86.4% in the assay on U251 CNS; 71.1% in the assay on PC-3 prostate; 93.5% in the assay with SK-MEL-5 melanoma; 80.2% in the assay on UACC-62 melanoma. Further, the growth in the assay with LOX IMVI melanoma was 81%; in the assay with SK-MEL-28 melanoma, 94.1%.
For the compound `O=S(=O)(Nc1cc(Sc2cccc3cccnc23)c(O)c2ccccc12)c1ccccc1`, the growth was 15% in the assay with DU-145 prostate; -16.8% (active) in the assay on K-562 leukemia; 0.404% (active) with MALME-3M melanoma; 25.1% with MDA-MB-231 breast; 28.7% in the assay with RXF 393 renal; 8.28% (active) in the assay with SF-268 CNS. The growth in the assay with SF-295 CNS is 21.7%; in the assay on SF-539 CNS it was -9.98% (active); with UACC-257 melanoma, -9.38% (active); in the assay on M14 melanoma, -16.5% (active); with HCT-15 colon, 12.2%; with HT29 colon it was -35.8% (active). For the same compound, the growth with SNB-75 CNS was 65.9%; in the assay with SNB-19 CNS it was 43.4%; in the assay with U251 CNS it was 6.77% (active); with PC-3 prostate it was 20.9%; in the assay with SK-MEL-5 melanoma it was -25.2% (active); in the assay on UACC-62 melanoma, -40.1% (active). Besides, the growth was -50.2% (active) in the assay on LOX IMVI melanoma and 0.27% (active) in the assay with SK-MEL-28 melanoma.
On to `CCCCCCCCCCCCCOC(=O)c1c(C)[nH]c(/C=C2\N=C(c3ccc[nH]3)C=C2OC)c1C`, for which the growth is 29.3% in the assay with DU-145 prostate; 5.53% (active) in the assay with K-562 leukemia; 41.8% in the assay with MALME-3M melanoma; 19.6% in the assay on MDA-MB-231 breast; 27.7% with RXF 393 renal; 34.2% with SF-268 CNS. The growth with SF-295 CNS is 49.9%; in the assay with SF-539 CNS, 10.8%; in the assay on UACC-257 melanoma it was 38.7%; in the assay on M14 melanoma, 1.88% (active); in the assay with HCT-15 colon, 4.86% (active); with HT29 colon it was 8.1% (active). Also, the growth is 21.2% in the assay with SNB-75 CNS; 48.1% in the assay with SNB-19 CNS; 23.9% with U251 CNS; 27.6% in the assay on PC-3 prostate; -89.1% (active) in the assay on SK-MEL-5 melanoma; -19.1% (active) in the assay on UACC-62 melanoma. The growth was -56.4% (active) in the assay on LOX IMVI melanoma and 30.2% in the assay with SK-MEL-28 melanoma.
`C=CCn1c(SCC(=O)Nc2ccc(/C(C)=N/O)cc2)nnc1-c1cc(-c2ccc(S(N)(=O)=O)cc2)nc2ccccc12`: the growth in the assay with DU-145 prostate is 105%; in the assay on K-562 leukemia, 38.8%; with MALME-3M melanoma it was 88.9%; in the assay with MDA-MB-231 breast, 74.1%; in the assay on RXF 393 renal, 93.5%; in the assay on SF-268 CNS, 67.1%. The growth in the assay with SF-295 CNS was 98.4%; in the assay on SF-539 CNS, 64.2%; in the assay on UACC-257 melanoma, 92.7%; with M14 melanoma, 93.5%; in the assay with HCT-15 colon, 96.5%; with HT29 colon, 105%. In addition, the growth was 54.2% with SNB-75 CNS; 70.3% in the assay on SNB-19 CNS; 67.2% in the assay with U251 CNS; 80.2% with PC-3 prostate; 65.6% with SK-MEL-5 melanoma; 69.7% with UACC-62 melanoma. In addition, the figures for the growth with LOX IMVI melanoma and with SK-MEL-28 melanoma were 27% and 93.3%, respectively.
For `Cc1ccc(N2C(=O)CCC2=O)cc1`, the growth in the assay on DU-145 prostate is 112%; with K-562 leukemia, 113%; in the assay with MALME-3M melanoma, 108%; with MDA-MB-231 breast it was 93.7%; in the assay with RXF 393 renal, 121%; in the assay with SF-268 CNS, 103%. For the same compound, the growth with SF-295 CNS is 99.7%; in the assay on SF-539 CNS it was 101%; in the assay with UACC-257 melanoma, 109%; with M14 melanoma, 90.9%; in the assay with HCT-15 colon, 96.3%; in the assay with HT29 colon, 98.9%. Moreover, the growth with SNB-75 CNS is 103%; in the assay on SNB-19 CNS, 104%; with U251 CNS, 105%; in the assay with PC-3 prostate, 99.5%; in the assay on SK-MEL-5 melanoma, 100%; in the assay on UACC-62 melanoma it was 98%. Moreover, the results for the growth in the assay with LOX IMVI melanoma and in the assay on SK-MEL-28 melanoma were 102% and 105%, respectively.
For the compound `COc1ccc(C(=O)c2cc3c(N)c(C(=O)Nc4ccccc4)sc3nc2C)cc1`, the growth was 17.7% in the assay on DU-145 prostate; 8.08% (active) with K-562 leukemia; 62.7% with MALME-3M melanoma; 23.3% with MDA-MB-231 breast; -2.82% (active) with RXF 393 renal; 51.4% in the assay on SF-268 CNS. Besides, the growth is 26.9% in the assay with SF-295 CNS; -5.08% (active) in the assay with SF-539 CNS; 70.7% with UACC-257 melanoma; 13.1% in the assay with M14 melanoma; 18.7% in the assay on HCT-15 colon; 14.9% with HT29 colon. Besides, the growth is 28.2% in the assay with SNB-75 CNS; 25.2% with SNB-19 CNS; 17.8% with U251 CNS; 24.3% in the assay on PC-3 prostate; 17.2% in the assay with SK-MEL-5 melanoma; 30.5% with UACC-62 melanoma. The figures for the growth in the assay with LOX IMVI melanoma and in the assay on SK-MEL-28 melanoma were 53.6% and 59.8%, respectively.
